# Measurements reported in PubChem BioAssay (EPA / NIEHS).
# Where “and” joins values, the source holds several entries; their conditions need not be identical. Equal values may be shown once. Results filed as inconclusive are left out. Calls of active or inactive are those of the source. Rule for the calls: active = hit-call score of the fitted dose curve at least 0.9, where 1 is the maximum; inconclusive = response in the unintended direction; inactive = score below 0.9.
# Assay: CCTE_Shafer_MEA_dev_LDH: CCTE's Lactate Dehydrogenase Assay for Cytotoxicity in the Neural Network Formation Assay, Shafer Lab (AID 2284068);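 note: exposure for twelve days from plating with re-dosing on DIV 5 and 9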
# Procedure: CCTE_Shafer_MEA_dev assay is conducted using Axion Biosystems 48 well microelectrode array (MEA) plates and Maestro recording system. Each well of the MEA plate contains a grid of 16 microelectrodes embedded in the culture surface. Electrically active cells, such as neurons, can be cultured over the electrodes, and electrical activity in these cells can be recorded extracellularly. The spontaneous firing of neurons is captured from each electrode on a microsecond timescale providing both temporally and spatially precise data. […] The CCTE_Shafer_MEA_dev assay uses primary cultures of rat cortical neurons. Recordings are made on days post-plating 5, 7, 9 and 12. As these cultures mature over time, neural networks develop functional activity and form cohesive networks in which electrical activity can be highly coordinated. CCTE_Shafer_MEA_dev_LDH is 1 of 19 assay components of the CCTE_Shafer_MEA_dev assay. It measures the lactate dehydrogenase enzyme activity using spectrophotometry.Data from the assay component CCTE_Shafer_MEA_dev_LDH was analyzed into 1 assay endpoint. This assay endpoint, CCTE_Shafer_MEA_dev_LDH, was analyzed in the positive analysis fitting direction relative to DMSO as the negative control and baseline of activity. Using a type of viability reporter, loss-of-signal activity can be used to understand cell viability.
# On the day prior to culture, each well was coated thoroughly with 150 uL of 0.05% polyethyleneimine (PEI, Sigma Cat P3143) in 50 mM HEPES (Sigma Cat H7523) at a pH of 8. The plate was incubated at 37C for one hour. PEI was rinsed out with 500 uL of sterile water three times. Plates were stored at 4C until the day of culture. This culture was plated at a seeding density of 1.5 x 10^5 cells/well on a 48-well MEA plate, prepared as described above. Cells were administered via a 25 uL media/laminin ([…]; Sigma Cat L2020-1MG) drop directly onto the microelectrode array, as adding the cells with the laminin results in better attachment than pre-coating with laminin. After 2 hours, an additional 475 uL of cortical media was added and the cells returned to the incubator. Exposure starts at day 0 of plating and is continued over twelve days of network development until the experiment is terminated. Cells are fed with fresh medium on DIV 5 and 9, following the recordings on those days. The entire volume of media in the well is exchanged and any vehicle or compound treatment is renewed. Complete details are found in OP-NHEERL/ISTD/SBB/TJS/2015-03-r0 (available on request, email shafer.tim@epa.gov). Measurement of the electrical activity is non-invasive, and recordings can be made from the same plate over multiple different days of the culture. In cortical neurons, this allows for the measurement of extracellular action potentials over the period during which networks form in the MEA plate.
SMILES,AC50,outcome
CCN(CC)C(=S)SSC(=S)N(CC)CC,120 nM (active) and 58 nM (active),–
c1ccc2c(c1)-c1cccc3c1c-2cc1ccccc13,–,inactive
OC(O)(C(F)C(O)(O)C(F)(F)F)C(F)(F)F,–,inactive
OC(Cn1cncn1)(Cn1cncn1)c1ccc(F)cc1F,–,inactive
Nc1ccn([C@@H]2O[C@H](CO)[C@@H](O)[C@@H]2O)c(=O)n1,20.4 µM (active) and 2.69 µM (active),–
CCCC(CCC)C(=O)O,–,inactive
C[C@]12C=CC(=O)C=C1CC[C@H]1[C@@H]3C[C@@H](O)[C@](O)(C(=O)CO)[C@@]3(C)C[C@H](O)[C@@]12F,–,inactive
Cn1cc[nH]c1=S,46.6 nM (active),–
COc1cc2c(c(OC)c1OC)-c1ccc(OC)c(=O)cc1[C@@H](NC(C)=O)CC2,16.7 nM (active),–
FC(F)(F)COC(OCC(F)(F)F)OCC(F)(F)F,–,inactive
c1ccc2cc3ccccc3cc2c1,–,inactive
NC(=O)N1c2ccccc2C=Cc2ccccc21,–,inactive
